Experimental data from PubChem BioAssay (NCATS).
Results filed as inconclusive are left out. The source made the active and inactive calls. Calls come from the whole dose curve; as a rule, active = well fitted curve in the direction sought with a large enough effect; inconclusive = small, poorly fitted or top-dose-only effect, or another doubt; inactive = no such curve, though single readings can be large; an effect the other way counts as inactive or inconclusive.

Key:
[1] = target: Aldehyde dehydrogenase, mitochondrial (Homo sapiens) (UniProt P05091); experiment: qHTS for Inhibitors of the Aldehyde Dehydrogenase Family (ALDH2) Primary screen (AID 2061308);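 note: plate controls were vehicle for no effect and reference inhibitor for full effect; nearly all actives have a fitted effect of over 55% in size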
[2] = target: Retinaldehyde dehydrogenase 3 (Homo sapiens) (UniProt P47895); experiment: qHTS for Inhibitors of the Aldehyde Dehydrogenase Family (ALDH1A3) Primary screen (AID 2061315); note: potency is the fitted concentration of half-maximal effect
[3] = BET inhibitor-based combinations targeting novel dependencies in MECOM-rearranged (r) AML: SET-2 cell line (AID 2202231); conditions: SET-2 AML cells viability, CellTiter-Glo luminescence, 48 h; viability: active compounds read low, concentration not given here; note: nearly all actives have a fitted effect of over 35% in size; note: potency is the fitted concentration of half-maximal effect;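 for viability: plate controls were DMSO treated cells for no effect and wells without cells for full effect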
Summary of the method: (§1)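 A 48 hr incubation preceded viability reading by CellTiter-Glo, with 15 min room-temperature development. Dose series had 11 points; normalization used DMSO and empty wells; AUC was computed and mean-centered per line as Z-AUC.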

[4] = BET inhibitor-based combinations targeting novel dependencies in MECOM-rearranged (r) AML: OCI-AML3 cell line (AID 2202232); conditions: Potency: OCI-AML3 viability; note: nearly all actives have a fitted effect of over 35% in size; note: potency is the fitted concentration of half-maximal effect
Summary of the method: as §1

[5] = BET inhibitor-based combinations targeting novel dependencies in MECOM-rearranged (r) AML: MV-4-11 cell line (AID 2202233); note: nearly all actives have a fitted effect of over 45% in size; note: potency is the fitted concentration of half-maximal effect
Summary of the method: (§2)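 Each compound is tested in an 11-point concentration series against 500 seeded cells/well for 48 hr. The luminescent viability signal is normalized to DMSO and blank wells, then reduced to AUC and a cell-line-centred Z-AUC.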

[6] = BET inhibitor-based combinations targeting novel dependencies in MECOM-rearranged (r) AML: HNT-34 cell line (AID 2202234); note: nearly all actives have a fitted effect of over 35% in size; note: potency is the fitted concentration of half-maximal effect
Summary of the method: as §2

[7] = BET inhibitor-based combinations targeting novel dependencies in MECOM-rearranged (r) AML: UCSD-AML1 cell line (AID 2202235); note: nearly all actives have a fitted effect of over 40% in size; note: potency is the fitted concentration of half-maximal effect
Summary of the method: as §2

[8] = BET inhibitor-based combinations targeting novel dependencies in MECOM-rearranged (r) AML: AML-191 cell line (AID 2202236; note: nearly all actives have a fitted effect of over 35% in size; note: potency is the fitted concentration of half-maximal effect)
Summary of the method: as §1

[9] = BET inhibitor-based combinations targeting novel dependencies in MECOM-rearranged (r) AML: AML-194 cell line (AID 2202237; note: nearly all actives have a fitted effect of over 40% in size; note: potency is the fitted concentration of half-maximal effect)
Summary of the method: as §1

[10] = target: Retinaldehyde dehydrogenase 3 (Homo sapiens) (UniProt P47895); experiment: qHTS for Inhibitors of the Aldehyde Dehydrogenase Family (ALDH1A3) Confirmatory screens (AID 2061311); note: potency is the fitted concentration of half-maximal effect; nearly all actives have a fitted effect of over 60% in size
[11] = target: Retinaldehyde dehydrogenase 3 (Homo sapiens) (UniProt P47895); experiment: qHTS for Inhibitors of the Aldehyde Dehydrogenase Family (ALDH1A3) Validation screen (AID 2061312); note: potency is the fitted concentration of half-maximal effect; nearly all actives have a fitted effect of over 45% in size
[12] = target: Aldehyde dehydrogenase 1A1 (Homo sapiens) (UniProt P00352); experiment: qHTS for Inhibitors of the Aldehyde Dehydrogenase Family (ALDH1A1) Confirmatory screens (AID 2061316); note: potency is the fitted concentration of half-maximal effect; nearly all actives have a fitted effect of over 65% in size

CN1c2ccccc2C(=O)N2CCc3c([nH]c4ccccc34)C21 (stereo not drawn)
active: Potency [3] 5250 nM | Potency [4] 2950 nM | Potency [5] 3320 nM | Potency [6] 1860 nM | Potency [7] 1660 nM | Potency [8] 1320 nM | Potency [9] 1320 nM
inactive: Potency [1] | Potency [2]

CC1=C(C(=O)OC2CCCCC2)C(c2ccc([N+](=O)[O-])cc2)C2=C(CC(C)(C)CC2=O)N1 (stereo not drawn)
active: Potency [10] 2250 nM | Potency [11] 5620 nM | Potency [2] 7080 nM | Potency [12] 10100 nM

CC(=O)OCC(=O)[C@@]1(O)CC[C@H]2[C@@H]3CCC4=CC(=O)C=C[C@]4(C)[C@H]3[C@@H](O)C[C@@]21C
active: Potency [8] 833 nM | Potency [9] 372 nM
inactive: Potency [1] | Potency [2] | viability [3] 114% | Potency [5] | Potency [7]

CS(=O)(=O)N1CCC(NC(=O)c2[nH]ncc2NC(=O)c2c(Cl)cccc2Cl)CC1
inactive: Potency [1] | Potency [2]
active: Potency [3] 2350 nM | Potency [4] 1480 nM | Potency [5] 590 nM | Potency [6] 2090 nM | Potency [7] 1480 nM | Potency [8] 1180 nM | Potency [9] 1860 nM

Cc1ncc(NC(=O)c2ccc(CN3CCN(C)CC3)c(C(F)(F)F)c2)cc1Nc1nccc(-c2cccnc2)n1
inactive: Potency [1] | Potency [2] | Potency [7]
active: Potency [3] 23500 nM | Potency [4] 14800 nM | Potency [5] 3320 nM | Potency [6] 29.5 nM | Potency [9] 23500 nM

Cc1ccccc1-n1nc(-c2c(-c3ccc(F)cc3)nn3c2NC[C@@H](CO)C3)ccc1=O
inactive: Potency [1] | Potency [2] | Potency [5] | Potency [6] | Potency [8] | Potency [9]

O=C(Nc1ccnc(NC(=O)C2CC2)c1)c1c(Cl)cccc1Cl
active: Potency [3] 7420 nM | Potency [4] 7420 nM | Potency [5] 4680 nM | Potency [6] 4170 nM | Potency [7] 3320 nM | Potency [8] 5250 nM | Potency [9] 7420 nM
inactive: Potency [1] | Potency [2]

O=C(O)[C@H](CC(=O)N1C[C@H]2CCCC[C@H]2C1)Cc1ccccc1
inactive: Potency [1] | Potency [2] | viability [3] 105% | Potency [4] | Potency [5] | Potency [6] | Potency [8] | Potency [9]

CC(=O)Nc1cccc(-n2c(=O)n(C3CC3)c(=O)c3c(Nc4ccc(I)cc4F)n(C)c(=O)c(C)c32)c1
inactive: Potency [1] | Potency [2] | viability [3] 89.5%

C=CC(=O)N1CC(N2CCN(C(=O)CNc3cc(C4CC4)c(Cl)cc3O)CC2)C1
active: Potency [10] 4000 nM | Potency [11] 10000 nM | Potency [2] 2510 nM | Potency [12] 22500 nM

CC(=O)OC1CC2(C)C3=CCC4(C)C5C(O)C(O)C(C(C)C)C5(C)CCC4(C)C3CCC2C(C)(C)C1OC1OC(CO)C(O)C(O)C1O (stereo not drawn)
inactive: Potency [1] | Potency [2]

CCN1CCN(Cc2ccc(Nc3ncc(F)c(-c4cc(F)c5nc(C)n(C(C)C)c5c4)n3)nc2)CC1
inactive: Potency [1] | Potency [2]
active: Potency [4] 23500 nM | Potency [5] 296 nM | Potency [6] 5900 nM | Potency [7] 662 nM | Potency [8] 2950 nM | Potency [9] 2090 nM

COc1cccc(OCCCN)c1-c1cc(Nc2cnc(C#N)cn2)n[nH]1
inactive: Potency [1] | Potency [2]
active: Potency [3] 59 nM | Potency [6] 59 nM | Potency [7] 9.3 nM | Potency [8] 23.5 nM

COc1cc2c(Oc3ccc(NC(=O)C4(C(=O)Nc5ccc(F)cc5)CC4)cc3F)ccnc2cc1OCCCN1CCOCC1
active: Potency [4] 11800 nM | Potency [5] 7.4 nM | Potency [6] 833 nM | Potency [8] 662 nM | Potency [9] 590 nM
inactive: Potency [1] | Potency [2]

COc1cc2c(cc1OCCCN1CCCC1)N=C(N)C21CCC1
inactive: Potency [1] | viability [3] 106% | Potency [4] | Potency [6] | Potency [7] | Potency [8]

Cc1[nH]c(/C=C2\C(=O)Nc3ccc(F)cc32)c(C)c1C(=O)NCCN1CCCC1
active: Potency [4] 8110 nM | Potency [5] 32.3 nM | Potency [6] 3620 nM | Potency [7] 8110 nM | Potency [8] 6450 nM | Potency [9] 7230 nM
inactive: Potency [1] | Potency [2]

CN(C)CC(C)(C)CNc1nn2c(-c3ccccc3)nnc2cc1C1CCC1
inactive: Potency [1] | Potency [2] | viability [3] 113% | Potency [5] | Potency [7] | Potency [8] | Potency [9]

Nc1ncnc2c1C(=O)N(c1ccc(C3CCC(CC(=O)O)CC3)cc1)CCO2 (stereo not drawn)
inactive: Potency [1] | Potency [2] | viability [3] 105% | Potency [5] | Potency [6] | Potency [7] | Potency [8] | Potency [9]

Cc1c(NC(=O)c2cc(C(N)=O)nc3cc(F)ccc23)c(C(F)(F)F)nn1Cc1ccc(C#N)cc1
inactive: Potency [1] | Potency [2] | viability [3] 101% | Potency [7]
